# Measurements: PubChem BioAssay AID1508622 (National Center for Advancing Translational Sciences (NCATS), 2021)
# Activity calls are given as the source filed them. Entries that show only a call come without a potency. Calls come from the whole dose curve; as a rule, active = well fitted activation curve with a large enough effect; inconclusive = small, poorly fitted or top-dose-only effect; inactive = no such curve, though single readings can be large or run the other way.
# Experiment: Confirmatory qHTS for Identification of Small Molecule Activators of Huntingtin-Antisense Promoter Activity
# Details: HEK293 HTT-AS promoter firefly luciferase reporter, 24 h; series mostly up to 57.5 µM
# How it was run: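 2,500 luciferase reporter HEK293 cells/well; 24 h culture; cpds up to 57.5 uM final, PTC124 50 uM ctrl; 24 h, 37C; Dual-Glo FLuc reagent, 10 min RT; lum. Norm.: vehicle 0%, zero RLU -100%.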
# Potency is the fitted concentration of half-maximal effect.
row,Compound,Potency
1,COc1ccc(CCNC(=O)c2ccc3c(c2)N(Cc2ccc(F)cc2)CCS3)cc1OC,inactive
2,COC(=O)c1c(C)oc2ccc(N(C(=O)c3ccncc3)S(=O)(=O)c3ccc(Br)cc3)cc12,inactive
3,COc1cc(CN(C(=O)COc2ccc(C)cc2)c2ccccn2)cc(OC)c1OC,inactive
4,CCN(CC)S(=O)(=O)c1ccc2c(c1)N(CC(=O)N1CCN(c3cccc(C(F)(F)F)c3)CC1)C(=O)CO2,inactive
5,COc1ccc2sc(N(Cc3cccnc3)C(=O)c3ccc4c(c3)OCCO4)nc2c1,inactive
6,COC(=O)c1ccccc1NC(=O)Cn1nc(C(F)(F)F)c2c1CCCC2,inactive
7,CCOc1ccc(NC(=O)c2ccc(F)c(S(=O)(=O)N(CC)Cc3ccccc3)c2)cc1,inactive
8,COc1ccccc1C1CC(=O)NC(C)=C1C(=O)OC1CCCCCC1 (stereo not drawn),inactive
9,COc1ccc(C2c3c(-c4c(C)cc(C)cc4O)n[nH]c3C(=O)N2Cc2ccco2)cc1 (stereo not drawn),inactive
10,CCOc1ccc(S(=O)(=O)N(C(=O)c2ccncc2)c2ccc3oc(C)c(C(=O)OC)c3c2)cc1,inactive
11,COc1ccc(C(=O)Nc2cccc(-c3cn4ccsc4n3)c2)c(OC)c1,13.5 µM (active)
12,COc1ccc(NC(=O)C(=O)NCC(c2cccnc2)N2CCc3ccccc3C2)cc1 (stereo not drawn),inactive
13,Cc1nc(N2CCCC2)ncc1C(=O)Nc1ccc(OC(F)(F)F)cc1,inactive
14,CCN(CCCNC(=O)CSc1cc(=O)n(CC)c2ccccc12)c1ccccc1,inactive
15,COc1ccc(-c2cc(C)no2)cc1S(=O)(=O)N1CCN(c2ccccc2F)CC1,inactive
16,Cc1ccc(NCc2cccn2-c2nnc(N3CCC(C(=O)NCCC(C)C)CC3)s2)cc1,inactive
17,Cc1ccc(C)c(NC(=O)Cn2c(=O)oc3cc(S(=O)(=O)NCc4ccccc4)ccc32)c1,inactive
18,O=C(NCC(c1ccc2c(c1)OCO2)N1CCN(c2ccc(F)cc2)CC1)c1cccc([N+](=O)[O-])c1 (stereo not drawn),inactive
19,Cc1ccc2onc(CC(=O)N3CCN(c4cc(Cl)ccc4C)CC3)c2c1,inactive
20,Cc1cc(OCC(=O)N2CCC(c3nc4ccccc4s3)CC2)ccc1Cl,inactive
21,Cc1ccc(CN(C(=O)COc2cccc(Cl)c2)c2ccccn2)o1,inactive
22,O=C(CCCn1ccc2cc(S(=O)(=O)N3CCCC3)ccc21)NCc1ccc(Cl)cc1,inactive
23,CCOc1cc(CNC(=O)c2sc3ncnc(N(C)C4CCCCC4)c3c2C)ccc1OC,inactive
24,FC(F)(F)c1cccc(Nc2nc3nonc3nc2Nc2ccc(Cl)cc2)c1,inactive

row,Compound,Potency
1,Cc1ccc(C)c(N2CCN(CCCNC(=O)c3cnn(-c4ccccc4Cl)c3C3CCN(C(=O)OC(C)(C)C)CC3)CC2)c1,inactive
2,COc1cc2nc(N3CCCN(C)CC3)nc(NC3CCN(Cc4ccccc4)CC3)c2cc1OC,inactive
3,COc1ccc(NC(=O)CSc2nc(-c3cccs3)cc(C(F)(F)F)n2)cc1OC,inactive
4,COc1ccc(-n2ccnc2SCC(=O)Nc2cccc(OC)c2)cc1,inactive
5,Cc1cccc(C2C=C(c3ccc(F)cc3)Nc3nc4ccccc4n32)c1 (stereo not drawn),1.07 µM (active)
6,Cc1c(Cl)cccc1-n1ncc(C(=O)Nc2ccc(F)cc2F)c1C1CCN(C(=O)OC(C)(C)C)CC1,inactive
7,O=C(Nc1ccc(Oc2ccccc2)cc1)C1CCN(S(=O)(=O)c2ccccc2)CC1,inactive
8,CC(C)Oc1ccc(CNC(=O)C2CCN(C(=O)N3CCOc4ccc(Cl)cc43)CC2)cc1,inactive
9,CCSc1ncc(Cl)c(C(=O)Nc2ccc(S(=O)(=O)N3CCC(C)CC3)cc2)n1,inactive
10,COc1ccccc1CNS(=O)(=O)c1ccc2c(c1)CC(C)N2C(=O)C1CCC1 (stereo not drawn),inactive
11,Cc1ccccc1-c1nc(CS(=O)CC(=O)N2CCN(c3cc(Cl)ccc3C)CC2)c(C)o1 (stereo not drawn),inactive
12,CCCCCNS(=O)(=O)c1ccc(N2CCCCS2(=O)=O)cc1,inactive
13,Cc1ccc(C(C)C)c(OCCn2cc(C(=O)c3ccco3)c3ccccc32)c1,inactive
14,CCOC(=O)C1=C(CN2CCN(c3ccccc3F)CC2)NC(=O)NC1c1ccc(OC)cc1 (stereo not drawn),inactive
15,O=C(Nc1ccc(F)c(Cl)c1)c1cc(S(=O)(=O)N2CCCc3ccccc32)ccc1F,inactive
16,Cc1ccc(NC(=O)C2CCN(S(=O)(=O)c3ccc4[nH]c5c(c4c3)CCCCC5)CC2)cc1,inactive
17,COc1ccc(-n2c(-c3ccco3)nc3c(cnn3-c3ccc(Cl)cc3)c2=O)cc1,inactive
18,Cc1ccc(C)c(N2CCN(S(=O)(=O)c3ccc(C(=O)N(C)C)s3)CC2)c1,inactive
19,CC(C)c1ccc(CNC(=O)c2ccc(N3CCCC3)c(NC(=O)NCc3ccccc3)c2)cc1,inactive
20,Cn1c(COc2ccccc2C(C)(C)C)nc2ccccc21,inactive
21,CCOc1ccccc1CNC(=O)c1cc2c(=O)n(Cc3ccccc3)ccc2nc1C,inactive
22,CCCc1cc(N2CCN(c3ccc(OC)cc3)CC2)n2cnnc2n1,inactive
23,CN(C)S(=O)(=O)c1ccc(C(=O)NCCSc2c(-c3ccc(Cl)cc3)[nH]c3ccccc23)cc1,inactive
24,CCN(CC)S(=O)(=O)c1ccc(NC(=O)CCc2c(C)nc3cc(-c4ccc(Cl)cc4)nn3c2C)cc1,inactive

row,Compound,Potency
1,O=C(NCc1ccc(F)cc1)c1ccc(CS(=O)(=O)c2ccc(Cl)cc2)o1,inactive
2,O=C(COCc1cc(-c2ccc3c(c2)OCO3)on1)N1CCN(c2cccc(C(F)(F)F)c2)CC1,inactive
3,Cc1ccc(Cn2c(SCc3ccc(C(=O)N4CCCCC4)cc3)nc3ccncc32)cc1,inactive
4,COc1cc(NC(=O)c2cc3c(s2)-c2ccccc2OC3)cc(OC)c1OC,inactive
5,COc1ccc(N2CCN(CCCNC(=O)c3c(C)nn(-c4ccc(F)cc4)c3-n3cccc3)CC2)cc1,inactive
6,COc1ccc(CN2CCc3c(c(=O)n4ncc(C(=O)N5CCN(c6ccccc6OC)CC5)c4n3C)C2)cc1,inactive
7,Cc1cc(C)cc(NC(=O)CCCn2c3ccccc3c(=O)c3ccccc32)c1,inactive
8,Cn1c(NCCN(CCO)CCCc2ccc([N+](=O)[O-])cc2)cc(=O)n(C)c1=O,inactive
9,C=Cc1ccc(Cn2c(C(=O)O)c(CNCc3ccccc3)c3ccc(C)cc32)cc1,inactive
10,Cc1cccc(N2CCN(S(=O)(=O)c3cc(C(=O)Nc4ccc(Oc5ccccc5)cc4)ccc3F)CC2C)c1 (stereo not drawn),inactive
11,COc1ccc(-c2nc3sc(CCNS(=O)(=O)c4ccccc4)c(C)n3n2)cc1,inactive
12,CCc1cccc(C)c1NC(=O)CCCN1C(=O)C(c2ccccc2)Oc2cccnc21 (stereo not drawn),inactive
13,Cc1cc(NC(=O)CN(C)S(=O)(=O)c2ccc3c(c2)CCC(=O)N3)ccc1Br,inactive
14,COc1ccc(CNC(=O)Nc2ccc3c(c2)N(C)C(=O)c2ccccc2S3)cc1OC,inactive
15,COc1ccccc1CNC(=O)c1oc2ccc(S(=O)(=O)N3CCCCC3)cc2c1C,inactive
16,COc1ccc(NS(=O)(=O)c2ccc3c(c2)CC(C)N3C(=O)C2CCC2)cc1OC (stereo not drawn),inactive
17,Cc1ccc(Cl)cc1N1CCN(CCCNC(=O)C2COc3ccccc3C2)CC1 (stereo not drawn),inactive
18,COc1ccc(CCNC(=O)c2ccc3nc(Cc4ccccc4)oc3c2)cc1OC,inactive
19,CCN(C(=O)c1oc2ccc(S(=O)(=O)N3CCCCCC3)cc2c1C)c1ccccc1,inactive
20,Cc1ccc(C(=O)Nc2ccc(S(=O)(=O)N(Cc3ccccc3)c3ccccc3)cc2)cc1,inactive
21,COc1cccc(CNC(=O)c2cc3c(-c4ccccc4F)nn(C)c3s2)c1,inactive
22,CCc1cccc(NC(=O)CSc2nc3ccsc3c(=O)n2CC)c1,inactive
23,CCOc1ccc(-n2ccnc2SCC(=O)Nc2cc(C)ccc2C)cc1,inactive
24,O=C(NCCc1csc(-c2ccc(F)cc2)n1)c1cccc(F)c1,inactive

row,Compound,Potency
1,COc1ccc2sc(N(Cc3cccnc3)C(=O)c3ccco3)nc2c1,inactive
2,Cc1cccc2sc(N3CCN(C(=O)CS(=O)(=O)c4ccc(F)cc4)CC3)nc12,inactive
3,CCCNc1nc(NCc2ccccc2OC)c2cnn(C)c2n1,inactive
4,Cc1ccccc1NC(=O)c1c(NC(=O)C(F)(F)F)sc2c1CCCCC2,inactive
5,CCOc1ccc(NCc2cccn2-c2nnc(N3CCC(C(=O)NCCc4ccc(OC)c(OC)c4)CC3)s2)cc1,inactive
6,Cc1ccc(-n2ncc3c(N(C)Cc4ccccc4)ncnc32)cc1,0.213 µM (active)
7,Cc1nnc(N2CCN(c3cccc(C(F)(F)F)c3)CC2)c2c1nnn2Cc1ccccc1,inactive
8,O=C(Nc1cccc(C(F)(F)F)c1)C1CCCN1S(=O)(=O)c1cccc2nsnc12 (stereo not drawn),inactive
9,Cc1cccc(N2CCN(C(=O)C3CCCN(S(=O)(=O)c4ccc5c(c4)oc(=O)n5C)C3)CC2)c1C (stereo not drawn),inactive
10,Cc1ccc(NCc2cccn2-c2nnc(N3CCC(C(=O)NC(C)C)CC3)s2)cc1,inactive
11,COc1ccc(-c2noc(N3CCN(c4ccc(C)cc4)C(C)C3)n2)cc1OC (stereo not drawn),inactive
12,CCCCN(C)S(=O)(=O)c1cc(-c2cc(C)no2)ccc1C,inactive
13,O=C(NCC(c1ccccc1)c1ccccc1)c1nn(-c2ccccc2F)nc1CO,inactive
14,CCc1nc2ccc(C(=O)NCCc3ccc(OC)cc3OC)cc2nc1CC,inactive
15,Cc1ccc(Cl)cc1-n1ncc2c(NC3CCCCC3)ncnc21,inactive
16,CCN1c2ccccc2-c2nc(SCC(=O)Nc3cc(F)ccc3F)ncc2S1(=O)=O,inactive
17,CCOc1ccc(CCNC(=O)c2cc3n(n2)CCCN(Cc2ccc(C)cc2)C3=O)cc1OCC,inactive
18,COc1cc(NC(=O)c2cnc3c(-c4ccc(F)cc4)c(C)nn3c2C)cc(OC)c1,inactive
19,CCN1C(=O)c2ccccc2Sc2ccc(NC(=O)Nc3ccc(Br)c(C)c3)cc21,inactive
20,COc1ccc(CNC(=O)c2oc3c(c2C)-c2nn(Cc4ccccc4Cl)cc2CC3)cc1,inactive
21,Cc1ccc(C)c(N2CCN(C(=O)CCS(=O)(=O)c3ccc4c(c3)CC(=O)N4C)CC2)c1,inactive
